About 79,000 compounds went through this panel and 15% of them were active in at least one assay; those are over-represented in the sample as a whole. Values without a mark were called inactive. Calls of active or inactive are those of the source. Rule as the data show it: active = growth inhibition above about 70%; inactive = the rest.
Key:
[1] = NCI Yeast Anticancer Drug Screen. Data for the rad50 strain (AID 155);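 also: 0% = growth of vehicle-only cultures of the same strain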; conditions: S. cerevisiae rad50 strain growth inhibition, active compounds read high
How it was run: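 Compounds were tested on a yeast strain with an engineered DNA damage repair alteration; the reported value is growth inhibition normalised to vehicle treatment.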

[2] = NCI Yeast Anticancer Drug Screen. Data for the mec2-1 strain (AID 157); conditions: S. cerevisiae mec2-1 strain, active compounds read high
How it was run: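 Each compound was tested on mec2-1 yeast, a strain altered in DNA damage repair or cell cycle control. Growth inhibition is reported relative to vehicle.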

[3] = NCI Yeast Anticancer Drug Screen. Data for the sgs1 mgt1 strain (AID 161);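 also: 0% = growth of cultures given vehicle only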; conditions: S. cerevisiae sgs1 mgt1 strain, active compounds read high
How it was run: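 Test agents were incubated with a DNA-repair-mutant yeast strain. Growth was then read and compared against vehicle-treated controls.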

[4] = NCI Yeast Anticancer Drug Screen. Data for the cln2 rad14 strain (AID 165);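 also: 0% = growth equal to vehicle treated cultures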; conditions: S. cerevisiae cln2 rad14 strain, active compounds read high
How it was run: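 Test compounds were added to cln2 rad14 yeast cultures; inhibition of growth was then determined by comparison with vehicle treatment.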

[5] = NCI Yeast Anticancer Drug Screen. Data for the bub3 strain (AID 167); conditions: S. cerevisiae bub3 mutant strain, active compounds read high
How it was run: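 Growth of a checkpoint-deficient yeast mutant is measured after compound exposure. Values represent inhibition relative to vehicle.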

[6] = NCI Yeast Anticancer Drug Screen. Data for the mlh1 rad18 strain (AID 175); conditions: S. cerevisiae mlh1 rad18 strain growth inhibition, active compounds read high
How it was run: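 Inhibition values reflect reduced growth of mutant yeast versus vehicle-treated controls following compound exposure; the mutations affect DNA damage repair.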

[7] = at 5.0 µM (retest, dose inferred, filed as 0.5)
[8] = at 50.0 µM (retest, dose inferred, filed as 5.0)

Structure (SMILES)	growth inhibition [1, 7]	growth inhibition [1, 8]	growth inhibition ([1]; at 50.0 µM)	growth inhibition [2, 7]	growth inhibition [2, 8]	growth inhibition ([2]; at 50.0 µM)	growth inhibition [3, 7]	growth inhibition [3, 8]	growth inhibition ([3]; at 50.0 µM)	growth inhibition [4, 7]	growth inhibition [4, 8]	growth inhibition ([4]; at 50.0 µM)	growth inhibition [5, 7]	growth inhibition [5, 8]	growth inhibition ([5]; at 50.0 µM)	growth inhibition [6, 7]	growth inhibition [6, 8]	growth inhibition ([6]; at 50.0 µM)
CCCCCCCC(=O)[O][Hg][c]1ccccc1	99% (active)	99% (active)	99.5% (active)	100% (active)	100% (active)	99.8% (active)	100% (active)	100% (active)	99.7% (active)	99% (active)	99% (active)	99.5% (active)	100% (active)	99% (active)	99.8% (active)	100% (active)	100% (active)	99.7% (active)
O=C(N/N=C/c1cc(Br)cc(Br)c1[O-])c1ccccc1O.O=C(N/N=C/c1cc(Br)cc(Br)c1[O-])c1ccccc1O.[Co+2]	93% (active)	97% (active)	94.6% (active)	95% (active)	96% (active)	95.7% (active)	91% (active)	98% (active)	94.8% (active)	82% (active)	97% (active)	92.5% (active)	90% (active)	97% (active)	95.5% (active)	95% (active)	96% (active)	96% (active)
O=C(O)C(F)(F)F.[Ag]	99% (active)	98% (active)	98.1% (active)	100% (active)	99% (active)	99.2% (active)	99% (active)	99% (active)	99.1% (active)	99% (active)	99% (active)	98.7% (active)	99% (active)	98% (active)	98.5% (active)	99% (active)	99% (active)	97.6% (active)
[N-]=[N+]=NC1(N=[N+]=[N-])C(=O)NN=C(c2ccccc2)C1=O (configuration not stated)	-12%	87% (active)	84% (active)	15%	91% (active)	91.2% (active)	4%	83% (active)	88% (active)	23%	87% (active)	86.8% (active)	-3%	97% (active)	89.7% (active)	31%	97% (active)	79.7% (active)

Reference: PubChem BioAssay (NCI)
